In PubChem BioAssay (NCI):
The panel holds about 79,000 compounds, 15% with a hit somewhere; the sample as a whole holds those more often. Active and inactive are the calls of the source. Cut-off read from the data, not from the text of the source: active = growth inhibition above about 70%; inactive = the rest.

Legend:
[1] = NCI Yeast Anticancer Drug Screen. Data for the rad50 strain (AID 155);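 note: 0% = growth of vehicle-only cultures of the same strain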; conditions: S. cerevisiae rad50 strain growth inhibition; at 50.0 µM; hits give high values
How it was run: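 Inhibition values express reduced yeast growth in compound-treated cultures relative to vehicle-treated controls.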

[2] = NCI Yeast Anticancer Drug Screen. Data for the mec2-1 strain (AID 157); conditions: S. cerevisiae mec2-1 strain, at 50.0 µM, hits give high values
How it was run: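 Test agents were screened against the mec2-1 yeast strain, with defined DNA repair or cell cycle alteration. Growth was scored as inhibition against vehicle-only controls.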

[3] = NCI Yeast Anticancer Drug Screen. Data for the sgs1 mgt1 strain (AID 161);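 note: 0% = growth of cultures given vehicle only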; conditions: S. cerevisiae sgs1 mgt1 strain, at 50.0 µM, hits give high values
How it was run: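 Inhibition of yeast growth, normalised to vehicle-treated controls, is reported for a strain bearing genetic alterations in DNA damage repair.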

[4] = NCI Yeast Anticancer Drug Screen. Data for the cln2 rad14 strain (AID 165);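 note: 0% = growth equal to vehicle treated cultures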; conditions: S. cerevisiae cln2 rad14 strain, at 50.0 µM, hits give high values
How it was run: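 Growth of compound-exposed yeast (cln2 rad14 genotype) measured and expressed as inhibition relative to vehicle.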

[5] = NCI Yeast Anticancer Drug Screen. Data for the bub3 strain (AID 167); conditions: S. cerevisiae bub3 mutant strain, at 50.0 µM, hits give high values
How it was run: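 Steps: expose the mutant yeast strain to compound; grow alongside vehicle-treated cultures; measure growth; express inhibition against the vehicle cultures.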

[6] = NCI Yeast Anticancer Drug Screen. Data for the mlh1 rad18 strain (AID 175); conditions: S. cerevisiae mlh1 rad18 strain growth inhibition; at 50.0 µM; hits give high values
How it was run: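 In this whole-cell yeast screen, a strain with altered DNA damage repair is challenged with compound, and its growth is measured against matched vehicle-treated controls.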

SMILES	growth inhibition [1]	growth inhibition [2]	growth inhibition [3]	growth inhibition [4]	growth inhibition [5]	growth inhibition [6]
CC[N+]1(C)CCC(CN2c3ccccc3Sc3ccccc32)C1 (stereo unspecified)	31.4% (inactive)	22.6% (inactive)	38.5% (inactive)	-2.65% (inactive)	6% (inactive)	43.3% (inactive)
O=C(O)c1cccc(S(=O)(=O)NN2C(=O)CSC2c2ccccc2Cl)c1 (stereo unspecified)	28.5% (inactive)	-3.95% (inactive)	2.85% (inactive)	5.9% (inactive)	12.7% (inactive)	28.7% (inactive)
CCOC(=O)CCC(NC(=O)c1ccc(NCc2ccc3nc(-c4ccccc4)c(Cl)nc3c2)cc1)C(=O)OCC (stereo unspecified)	29.7% (inactive)	-3.85% (inactive)	-5.3% (inactive)	-5.6% (inactive)	1.7% (inactive)	4.3% (inactive)
CC1(C)OCC(C2OC(C)(C)OC2C(CO)Nc2ccc([N+](=O)[O-])cc2[N+](=O)[O-])O1 (stereo unspecified)	53% (inactive)	21.4% (inactive)	59.1% (inactive)	41.4% (inactive)	11.2% (inactive)	49.1% (inactive)
O=C1CC2CCCCC2CC1c1ccc(OCc2ccccc2)c(OCc2ccccc2)c1 (stereo unspecified)	-6.7% (inactive)	-0.25% (inactive)	23.6% (inactive)	9.1% (inactive)	-3.55% (inactive)	-13.7% (inactive)
O=C1NC(CO)C(=O)NC1CO (stereo unspecified)	3.7% (inactive)	-4.4% (inactive)	-12.2% (inactive)	-2.75% (inactive)	0.25% (inactive)	-4.8% (inactive)
CCCC(P(=O)(c1ccccc1)c1ccccc1)[P+](CC)(c1ccccc1)c1ccccc1 (stereo unspecified)	84.6% (active)	78.2% (active)	85.9% (active)	54.6% (inactive)	81.7% (active)	77.8% (active)
Cc1ccc2nc(-c3ccc4nc(-c5ccc(N=Nc6ccc(-c7nc8ccc(-c9nc%10ccc(C)c(S(=O)(=O)O)c%10s9)cc8s7)cc6)cc5)sc4c3)sc2c1S(=O)(=O)O	12.7% (inactive)	-13% (inactive)	21.4% (inactive)	-0.3% (inactive)	-3.2% (inactive)	-26.9% (inactive)
CC(=S)NC(=O)Nc1cccc2ccccc12	19.2% (inactive)	-8.45% (inactive)	2.4% (inactive)	-50.6% (inactive)	-10.2% (inactive)	10.8% (inactive)
O=C1CCC2CCc3cccc1c32 (stereo unspecified)	0.15% (inactive)	-7.75% (inactive)	-12.3% (inactive)	-19.4% (inactive)	-18.6% (inactive)	3.05% (inactive)
NC(=S)N/N=C(\Cc1nc2ccc(Cl)cc2[nH]c1=O)C(=O)Nc1ccc(Cl)cc1	-17.9% (inactive)	2.35% (inactive)	-23.9% (inactive)	-10.2% (inactive)	-15.4% (inactive)	-9.05% (inactive)
CC(=O)Oc1cc(O)oc(=O)c1	33% (inactive)	-14.8% (inactive)	21.1% (inactive)	19.3% (inactive)	11.3% (inactive)	13.1% (inactive)
COc1ccc(C(CC(=O)O)c2ccccc2)cc1 (stereo unspecified)	-31.4% (inactive)	-42.6% (inactive)	-2.55% (inactive)	-14.4% (inactive)	-29.8% (inactive)	-28.6% (inactive)
O=C1Cc2ccccc2C(O)=C1c1cnccn1	6.3% (inactive)	11.2% (inactive)	19.6% (inactive)	-1.6% (inactive)	0.25% (inactive)	5.95% (inactive)
O=C1CCCNC(=O)CCCN1	15% (inactive)	-9.55% (inactive)	-5.45% (inactive)	-40.5% (inactive)	-14.3% (inactive)	-5.9% (inactive)
CCN(CC)CCOc1ccc(N2Cc3cc(OC)c(OC)cc3C2=O)cc1	-11.9% (inactive)	-7.45% (inactive)	-4.2% (inactive)	13.5% (inactive)	8.6% (inactive)	-13.8% (inactive)
c1cnc(NC(Nc2cnccn2)C2CCCCC2)cn1	-2.25% (inactive)	-1.55% (inactive)	-6.6% (inactive)	-20.9% (inactive)	4.25% (inactive)	1.35% (inactive)
Cc1nc2nn[nH]n2c(=O)c1CCO	13.2% (inactive)	0.15% (inactive)	16.2% (inactive)	14.2% (inactive)	-6.95% (inactive)	-51.6% (inactive)

SMILES	growth inhibition [1]	growth inhibition [2]	growth inhibition [3]	growth inhibition [4]	growth inhibition [5]	growth inhibition [6]
COc1cc(/C(C#N)=C/c2ccccn2)c([N+](=O)[O-])cc1OC	-7.9% (inactive)	-2% (inactive)	6% (inactive)	-36.6% (inactive)	4.5% (inactive)	-5.9% (inactive)
O=C(Nc1ccccc1)Nc1ccc2ccccc2c1	-7.75% (inactive)	-0.2% (inactive)	2.1% (inactive)	-22.2% (inactive)	12.9% (inactive)	-10.9% (inactive)
Cc1ccc(-c2cc(-c3ccco3)c(C#N)c(=O)[nH]2)cc1	13.5% (inactive)	-8.55% (inactive)	-13.5% (inactive)	16.4% (inactive)	-10% (inactive)	6.8% (inactive)
COc1ccc2c(c1)CC/C(=C\c1ccccn1)C2=O	41.5% (inactive)	33.5% (inactive)	16.8% (inactive)	24.4% (inactive)	19.5% (inactive)	14.4% (inactive)
CCOC(=O)C(=CNC(=S)Nc1cc(C)ccc1C)C(=O)OCC	-12.8% (inactive)	-38.5% (inactive)	-14.1% (inactive)	-19.1% (inactive)	-16.7% (inactive)	-1.85% (inactive)
CN(NC(=O)Nc1cccc2ccccc12)c1ccccc1	-4.7% (inactive)	-16.2% (inactive)	14.7% (inactive)	-63.8% (inactive)	1.65% (inactive)	-6.85% (inactive)
COC1=CC(=C(\C#N)c2ccccc2)/C=CC/1=N/O	40.2% (inactive)	39% (inactive)	46.6% (inactive)	-2% (inactive)	64.5% (inactive)	46.8% (inactive)
Nc1ncnc(Nc2ccc(S(=O)(=O)O)cc2)n1	-35.9% (inactive)	-32.6% (inactive)	-31.1% (inactive)	-1.25% (inactive)	-34.9% (inactive)	-27.2% (inactive)
Cc1ccc(NC(=O)CCC(NS(=O)(=O)c2ccc(C)cc2)C(=O)O)cc1 (stereo unspecified)	26.4% (inactive)	17.5% (inactive)	25.6% (inactive)	18.6% (inactive)	-1.1% (inactive)	42.1% (inactive)
CC(C)(CO)N1CCN(C(=S)Nc2ccccc2)CC1	17.9% (inactive)	-2.6% (inactive)	-0.3% (inactive)	-1.9% (inactive)	-10.8% (inactive)	17.8% (inactive)
COc1c(Br)cc(Br)cc1Br	-1.45% (inactive)	-5.7% (inactive)	14.2% (inactive)	-47.1% (inactive)	-10.8% (inactive)	6.05% (inactive)
CC(Oc1ccccc1-c1ccccc1)C(=O)O (stereo unspecified)	6.95% (inactive)	-22.2% (inactive)	-5.9% (inactive)	5.45% (inactive)	-1.9% (inactive)	15.1% (inactive)
CC1COC(C)(C2CC2)O1 (stereo unspecified)	6.6% (inactive)	9.95% (inactive)	-24.4% (inactive)	-13.7% (inactive)	7.45% (inactive)	6.5% (inactive)
COc1ccc(NC(=O)CCc2cc(-c3ccc(O)c(OC)c3)nc(NC#N)n2)cc1	-8.1% (inactive)	9% (inactive)	-37% (inactive)	6% (inactive)	27.6% (inactive)	-28.9% (inactive)
COc1ccccc1-n1c(C)nc2c(cnn2CN2CCCCC2)c1=O	0.85% (inactive)	-6.4% (inactive)	12.3% (inactive)	-0.7% (inactive)	0.95% (inactive)	12% (inactive)
N[C@@H]1c2c(Br)sc(Br)c2C(=O)[C@H]1Br	-5.35% (inactive)	-2.85% (inactive)	5.6% (inactive)	5.95% (inactive)	-7.05% (inactive)	-17.4% (inactive)
c1ccc(-c2csnn2)cc1	-8.6% (inactive)	-12.2% (inactive)	-4.05% (inactive)	-17.8% (inactive)	-13.4% (inactive)	-11.8% (inactive)
Nc1cccc2sccc12	4.25% (inactive)	5.15% (inactive)	-3.85% (inactive)	-4.1% (inactive)	11.9% (inactive)	-3.35% (inactive)
